Where “and” joins values, the source holds several entries; their conditions need not be identical. Identical values can stand only once. Screen size: about 330,000 compounds; about 700 (0.21%) were called active. Shown is part of a subset that was picked to be rich in actives. Values without a mark were called inactive.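 The calls were made as follows: active = OD600 absorbance below the run mean of sample wells minus 3.6 SD, in any replicate (cut at about 0.56 in these data); inactive = the rest.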
Assay: antibacterial activity against Escherichia coli – OD600, primary screen (AID 1053175)
Conditions: Escherichia coli growth, OD600, 23 h; active compounds read low
In the case of `Oc1c(CN2CCN(c3ccc(F)cc3)CC2)cc(Cl)c2cccnc12`, the OD600 absorbance is reported as 0.332 (active).
With `Cc1c(C=O)c2ccccc2n1CC(=O)O` the OD600 absorbance was 0.701.
Work on `Cc1ccc(NC(=O)C=NOCC(=O)NCc2ccccc2Cl)cc1` yielded an OD600 absorbance of 0.705.
With `CC(=O)c1c(C)n([O-])c2ccccc2[n+]1=O` the OD600 absorbance was 0.186 (active).
In the case of `CCNC1CC(C)S(=O)(=O)c2sc(S(N)(=O)=O)cc21` (configuration not stated), the OD600 absorbance is reported as 0.681.
`O=C(Nc1ccc(Br)cn1)c1ccc([N+](=O)[O-])o1` showed an OD600 absorbance of 0.518.
With `Cc1csc(NC(=S)Nc2cccc(Cl)c2)n1` the OD600 absorbance was 0.618.
Work on `CCSc1nsc(NC(=O)Nc2cccc(C(C)=O)c2)n1` yielded an OD600 absorbance of 0.575.
In the case of `Cc1ccc(C2=[N+]([O-])C3(CCCCCC3=NNC(N)=S)N(O)C2(C)C)o1` (configuration not stated), the OD600 absorbance is reported as 0.771.
`CC1CN(C(=S)Nc2ccccc2F)CC(C)O1` (configuration not stated) gave an OD600 absorbance of 0.662.
Molecule `O=C(CNC(c1ccccc1)c1ccccc1)Nc1ccc(F)cc1` has an OD600 absorbance of 0.694.
With `CS(=O)(=O)N(CC(=O)Nc1ccc(Cl)c(Cl)c1)C1CCCCC1` the OD600 absorbance was 0.703.
`Cc1nnc(NCCO)c2ccccc12` gave an OD600 absorbance of 0.66.
`CC(C)(C)C(COc1ccccc1[N+](=O)[O-])=NO` gave an OD600 absorbance of 0.627.
For `COc1ccc(C2C3C(=O)N(C(C)(C)C)C(=O)C3[C@]3(C)C(=O)N(c4cccc(C)c4)C(=O)N23)cc1` (some centres not stated), the OD600 absorbance was 0.681.
Work on `CN1CCN(CCC(=O)NN=Cc2cc([N+](=O)[O-])ccc2O)CC1` yielded an OD600 absorbance of 0.633.
With `CCn1c(C)nc2cc(C(=O)NN=C(C)c3ccc(N4CCOCC4)cc3)ccc21` the OD600 absorbance was 0.666.
For `CC(=NNC(=O)c1c[nH]c2ccccc12)c1ccccn1`, the OD600 absorbance was 0.586.
`NC(CCCN1CCCCC1)=NO` showed an OD600 absorbance of 0.705.
In the case of `Cc1[nH]c2ccccc2c1C=NNC(=S)NC(C)C`, the OD600 absorbance is reported as 0.649.
`Cc1cccc(NC(=S)Nc2ccc3cn[nH]c3c2)c1` showed an OD600 absorbance of 0.655.
Work on `O=[N+]([O-])c1cccc(C=NN2CCN(c3ccccn3)CC2)c1` yielded an OD600 absorbance of 0.693.
Molecule `O=C(Nc1cccc(O)c1)c1ccc(C(=O)c2ccccc2)o1` has an OD600 absorbance of 0.71.
With `CC(C)C[C@H](NC(=O)Nc1cccc(C(F)(F)F)c1)C(=O)O` the OD600 absorbance was 0.689.
Molecule `CC(=O)Oc1ccc(C(C)=NN2CCN(Cc3ccc(Cl)cc3)CC2)cc1` has an OD600 absorbance of 0.707.
`Cc1ccc(-c2nn(-c3ccccc3)cc2C(=O)NC2CCC(O)CC2)cc1` (configuration not stated) gave an OD600 absorbance of 0.658.
In the case of `CCc1c(Nc2ccccc2C)nc(N)[nH]c1=O`, the OD600 absorbance is reported as 0.675.
Work on `O=C(CN1CCN(c2ccc(F)cc2)CC1)Nc1ccccc1` yielded an OD600 absorbance of 0.673.
Work on `COc1ccc(C=C2N=C(SC)NC2=O)cc1` yielded an OD600 absorbance of 0.705.
`CCOC(=O)C1(CCOc2ccccc2)CCN(Cc2cc(OC)c(O)cc2Cl)CC1` gave an OD600 absorbance of 0.602.
With `CC(C)(C)OC(=O)C1=C(CO)CS[C@@H]2[C@H](NC(=O)Cc3ccccc3)C(=O)N12` the OD600 absorbance was 0.72.
With `CCOc1ccc(Br)cc1C(=O)NN=Cc1c[nH]c2ccccc12` the OD600 absorbance was 0.686.
In the case of `O=C(Nc1nnc(C2COc3ccccc3O2)o1)c1ccc(F)cc1` (configuration not stated), the OD600 absorbance is reported as 0.346 (active).
Work on `CC=C(C)C(=O)NCCN1C2=NCC(C)N2CC1Cc1ccc(O)cc1` (configuration not stated) yielded an OD600 absorbance of 0.694.
For `CCOC(=O)C1C2COc3cc(OC)ccc3C2N2C(=O)N(c3cccc(F)c3)C(=O)[C@@]12C` (some centres not stated), the OD600 absorbance was 0.694 and 0.697 and 0.645.
With `OCCNc1nc(Nc2ccc(Cl)c(Cl)c2)nc2ccccc12` the OD600 absorbance was 0.392 (active).
For `O=C(O)c1cc2c(o1)CCCC2=NO`, the OD600 absorbance was 0.711.
Molecule `ON=Cc1cccn1-c1nccs1` has an OD600 absorbance of 0.697.
In the case of `CC(=NNC(=O)c1ccc(F)cc1)c1ccccn1`, the OD600 absorbance is reported as 0.506 (active).
Molecule `O=[N+]([O-])c1ccc(C=NN2CCN(c3ccc(Cl)cc3)CC2)cc1` has an OD600 absorbance of 0.805.
Molecule `CC(C)(C)N1C(=O)C2C(c3ccc(Br)cc3)N3C(=O)N(c4ccccc4)C(=O)[C@@]3(Cc3ccccc3)C2C1=O` (some centres not stated) has an OD600 absorbance of 0.71.
For `O=Cc1c(Nc2ccccc2Cl)nc2ccccn2c1=O`, the OD600 absorbance was 0.678.
For `CCn1cc(C(=O)NCCO)c(=O)c2cc(F)c(N3CCN(C)CC3)cc21`, the OD600 absorbance was 0.0485 (active).
With `CCc1n[nH]c(=S)n1N=Cc1c(O)ccc2ccccc12` the OD600 absorbance was 0.677.
`CC1CC2OC(=O)[C@]3(C)C2C(OC3(C)O)[C@]2(C)C(=O)C=CC12` (some centres not stated) showed an OD600 absorbance of 0.679.
With `CC(=NNC(=O)c1ccncc1)c1cc2ccccc2o1` the OD600 absorbance was 0.717.
In the case of `Clc1c(OCCCn2ccnc2)ccc2ccccc12`, the OD600 absorbance is reported as 0.49 (active).
Molecule `c1ccc(N=C2N=C(Nc3ccccn3)c3ccccc32)nc1` has an OD600 absorbance of 0.705.
With `CC(C)(C)C(=O)C=c1[nH]c(=O)c(=Cc2ccccc2F)s1` the OD600 absorbance was 0.718.
With `O=C(CCNc1n[nH]c(=O)[nH]c1=O)NN=Cc1ccc(Cl)cc1` the OD600 absorbance was 0.691.
In the case of `O=C(CC(O)(C(F)(F)F)C(F)(F)F)Nc1ccc(Cl)c(Cl)c1`, the OD600 absorbance is reported as 0.329 (active).
With `CCN1/C(=C/c2ccc3ccc(C)cc3[n+]2CC)Sc2ccccc21` the OD600 absorbance was 0.506 (active).
Work on `Clc1cccc(Cl)c1C=NNc1nccs1` yielded an OD600 absorbance of 0.705.
With `COC(=O)C1CC2CCC(O)CC2N1Cc1ccc(C(F)(F)F)cc1` (configuration not stated) the OD600 absorbance was 0.627 and 0.652.
With `Cc1c(C(=O)NC(C)C2CC3CCC2C3)cccc1[N+](=O)[O-]` (configuration not stated) the OD600 absorbance was 0.695.
Work on `CC(C(=O)N1CCNCC1)n1cc(CCC(=O)O)nn1` (configuration not stated) yielded an OD600 absorbance of 0.694.
Molecule `CN(C)c1ccc(C=NNC(=O)Cn2nnc3ccccc32)cc1` has an OD600 absorbance of 0.725.

Reference: PubChem BioAssay AID1053175 (ICCB-Longwood Screening Facility, Harvard Medical School, 2014)
